Drawing on PubChem BioAssay (NCI), this text covers growth for 9 compounds.

About 83,000 compounds went through this panel and 20% of them were active in at least one assay; those are over-represented in the sample as a whole.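 Interpretation: 100, growth as untreated; towards 0, rising growth inhibition; 0, no net growth; 0 to -100, cell death. Compounds scoring below 10 were considered active.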 A number with no mark means an inactive call. Active and inactive are the calls of the source.

Some test systems named below: SR leukemia; RPMI-8226 leukemia; OVCAR-8 ovarian; OVCAR-5 ovarian; SK-OV-3 ovarian; IGROV1 ovarian; HS 578T breast; NCI/ADR-RES ovarian; T-47D breast; BT-549 breast; MDA-MB-435 melanoma; SW-620 colon; MCF7 breast; HCT-116 colon; HCC-2998 colon; KM12 colon; OVCAR-4 ovarian; OVCAR-3 ovarian.
What all share (assay): NCI-60 one-dose screen, 48 h (100 = growth as untreated, 0 = no growth, -100 = all killed)
Common to all, as to conditions: 10 µM unless noted

As to `C=C(C)[C@@H]1CC[C@]2(COP(=O)(OCC)OCC)CC[C@]3(C)[C@H](CC[C@@H]4[C@@]5(C)CC[C@H](OP(=O)(OCC)OCC)C(C)(C)[C@@H]5CC[C@]43C)[C@@H]12`, the growth in the experiment on SR leukemia is 30.2%; in the experiment with RPMI-8226 leukemia, -18.1% (active); in the experiment on OVCAR-8 ovarian, 40.5%; with OVCAR-5 ovarian, 84.3%; in the experiment with SK-OV-3 ovarian, 77.2%; in the experiment with IGROV1 ovarian, 74.5%. For the same compound, the growth with HS 578T breast was 74.7%; with NCI/ADR-RES ovarian, 31.8%; in the experiment with T-47D breast it was 20.8%; in the experiment with BT-549 breast, 65%; in the experiment on MDA-MB-435 melanoma, 61%; in the experiment with SW-620 colon it was 38.4%. Moreover, the growth was 0.255% (active) with MCF7 breast, 6.75% (active) with HCT-116 colon, 19.9% in the experiment on HCC-2998 colon and 54.2% with KM12 colon.

Consider `CCCCSC1=C(Cl)CN(c2ccc(Cl)cc2)C1=O`, for which the growth is 34.3% with SR leukemia; 31.7% in the experiment on RPMI-8226 leukemia; 99.1% with OVCAR-8 ovarian; 104% in the experiment with OVCAR-5 ovarian; 104% in the experiment on OVCAR-4 ovarian; 110% with SK-OV-3 ovarian. The growth in the experiment on IGROV1 ovarian is 109%; in the experiment with HS 578T breast, 107%; in the experiment on T-47D breast it was 72.7%; in the experiment with BT-549 breast it was 112%; with MDA-MB-435 melanoma, 107%; in the experiment with SW-620 colon, 104%. Besides, the growth in the experiment on MCF7 breast was 26.2%; in the experiment on HCT-116 colon it was 93.4%; in the experiment on HCC-2998 colon, 107%; in the experiment with KM12 colon, 98.7%.

As to `COc1cc(NC(=O)Nc2cccc(-c3cc(=O)c4c(OC)c(OC)c(OC)cc4o3)c2)cc(OC)c1OC`, the growth in the experiment with SR leukemia was 54.5%; with RPMI-8226 leukemia, 31.4%; with OVCAR-8 ovarian it was 38.4%; with OVCAR-5 ovarian, 79.5%; with SK-OV-3 ovarian, 111%; with IGROV1 ovarian it was 34.5%. For the same compound, the growth was 40.1% in the experiment on OVCAR-3 ovarian; 17.1% in the experiment with HS 578T breast; 82.4% in the experiment with NCI/ADR-RES ovarian; 11.9% in the experiment with T-47D breast; 31.9% in the experiment with BT-549 breast; 41.3% in the experiment with SW-620 colon. Further, the growth in the experiment with MCF7 breast was 40.7%; in the experiment on HCT-116 colon, 28.9%; with HCC-2998 colon it was 60.7%; with KM12 colon, 38.7%.

With `CN1CCN(Cc2ccc(NC(=O)c3cncc(C#Cc4cnc5ccc(OCC(F)F)nn45)c3)cc2C(F)(F)F)CC1`, the growth is -24.3% (active) in the experiment with SR leukemia; -21.7% (active) in the experiment with RPMI-8226 leukemia; -74.6% (active) with OVCAR-8 ovarian; -47.1% (active) with OVCAR-5 ovarian; -24.2% (active) in the experiment with SK-OV-3 ovarian; -53.8% (active) in the experiment on IGROV1 ovarian. Besides, the growth with HS 578T breast is -34.1% (active); with NCI/ADR-RES ovarian, -28.1% (active); in the experiment with T-47D breast, 8.64% (active); in the experiment with BT-549 breast, -16.6% (active); with MDA-MB-435 melanoma, -92.6% (active); with SW-620 colon, -49.1% (active). In addition, the growth in the experiment on MCF7 breast is -66.6% (active); in the experiment on HCT-116 colon it was -84.3% (active); in the experiment with HCC-2998 colon it was -67% (active); in the experiment with KM12 colon, -53.9% (active).

As to `Fc1ccc2nc(-c3cnn4cccnc34)sc2c1`, the growth with SR leukemia was 78%; in the experiment with RPMI-8226 leukemia it was 87.6%; in the experiment on OVCAR-8 ovarian, 83.5%; in the experiment on OVCAR-5 ovarian, 101%; with SK-OV-3 ovarian, 81%; in the experiment on IGROV1 ovarian, 49.2%. Besides, the growth is 84.2% with OVCAR-3 ovarian; 90.1% in the experiment on HS 578T breast; 96.6% in the experiment on NCI/ADR-RES ovarian; 44.2% in the experiment with T-47D breast; 108% with MDA-MB-435 melanoma; 93.7% with SW-620 colon. The growth in the experiment with MCF7 breast is 26.7%; with HCT-116 colon it was 88.8%; in the experiment with HCC-2998 colon, 83%; with KM12 colon, 79.8%.

In the case of `CC1=C(C)C(=O)C(Nc2cccc(C(F)(F)F)c2)=C(Br)C1=O`, the growth with SR leukemia is 26.1%; with RPMI-8226 leukemia, -10.8% (active); with OVCAR-8 ovarian it was 97%; in the experiment with OVCAR-5 ovarian, 128%; in the experiment on SK-OV-3 ovarian, 86%; in the experiment on IGROV1 ovarian, 74.8%. The growth in the experiment with OVCAR-3 ovarian is 103%; in the experiment on HS 578T breast it was 99.4%; with NCI/ADR-RES ovarian it was 103%; in the experiment with T-47D breast, 17.6%; in the experiment with BT-549 breast, 110%; with MDA-MB-435 melanoma, 103%. Moreover, the growth was 48.7% with SW-620 colon; 52.3% in the experiment with MCF7 breast; 20% in the experiment on HCT-116 colon; 108% in the experiment with HCC-2998 colon; 90.7% in the experiment with KM12 colon.

In the case of `Cc1ccc(C(=O)Nc2ccc(CNCCN3CCNCC3)c(C(F)(F)F)c2)cc1C#Cc1cnc2cccnn12`, the growth in the experiment on SR leukemia is -39.4% (active); in the experiment on RPMI-8226 leukemia, -23.3% (active); in the experiment on OVCAR-8 ovarian, 2.74% (active); in the experiment on OVCAR-5 ovarian, 51.8%; in the experiment on SK-OV-3 ovarian, 114%; in the experiment with IGROV1 ovarian it was 11.8%. Besides, the growth in the experiment with OVCAR-3 ovarian is -20.5% (active); in the experiment on HS 578T breast, 36.6%; with T-47D breast it was 3.12% (active); with MDA-MB-435 melanoma it was -76.2% (active); in the experiment on SW-620 colon it was -11.1% (active); in the experiment on MCF7 breast, -82.9% (active). The growth in the experiment with HCT-116 colon is -58.5% (active); in the experiment on HCC-2998 colon it was 3.91% (active); in the experiment on KM12 colon, -45.6% (active).

For the compound `COc1ccc(C2c3[nH]c4ccc(Cl)cc4c3CCN2c2oc(CO)nc2C#N)cc1` (centres undefined), the growth in the experiment with SR leukemia was 17.4%; in the experiment with RPMI-8226 leukemia it was 46.3%; with OVCAR-8 ovarian, 45.9%; in the experiment on OVCAR-5 ovarian, 78.1%; in the experiment on SK-OV-3 ovarian, 101%; in the experiment with IGROV1 ovarian, 39.4%. In addition, the growth in the experiment with OVCAR-3 ovarian was 46.7%; with HS 578T breast, 69.1%; in the experiment with NCI/ADR-RES ovarian, 43%; in the experiment with T-47D breast it was 43.1%; in the experiment with MDA-MB-435 melanoma, 15.2%; with SW-620 colon, 32.9%. In addition, the growth was 32% in the experiment on MCF7 breast, 32.1% with HCT-116 colon, 57% in the experiment on HCC-2998 colon and 23.4% in the experiment on KM12 colon.

In the case of `COc1cc(C(C)=C(c2ccc(OCCN(C)C)cc2)c2ccc(OCCN(C)C)cc2)ccc1F`, the growth in the experiment with SR leukemia is 99.2%; in the experiment with RPMI-8226 leukemia, 107%; in the experiment with OVCAR-8 ovarian, 104%; with OVCAR-5 ovarian, 103%; with SK-OV-3 ovarian it was 102%; in the experiment with IGROV1 ovarian it was 105%. Besides, the growth with OVCAR-3 ovarian is 109%; with HS 578T breast it was 101%; in the experiment with NCI/ADR-RES ovarian, 105%; in the experiment with T-47D breast, 93.4%; in the experiment on BT-549 breast it was 107%; with SW-620 colon it was 104%. Also, the growth with MCF7 breast was 93.8%; with HCT-116 colon, 107%; in the experiment with HCC-2998 colon, 100%; in the experiment with KM12 colon it was 109%.
